The text below walks through data of the supplement of paper PMC10849652.

SMILES strings stand for the structures. About 7,900 targets were measured; listed, in parts, are those with a hit and a random draw of the rest. About 0.6% of all pairs of compound and target were hits. A number with no mark means an inactive call.

Assay in all cases: log2 fold change, soluble protein after heating vs DMSO (PISA); higher = thermal stabilisation; K562 cells, 10 uM, 30 min; active = over 0.2 and 3.5 SD of the protein, either way, in both replicates (recomputed)
Experiment [1] has as its target YAE1 (UniProt Q9NRH1). The gist of the method:
(§1)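 K562 cells at 2×10^6 cells/mL were treated with 10 μM compound for 30 min. Aliquots were heated for 3 min across 48°C-58°C, pooled, and extracted in PBS with 0.5% NP-40 at 4°C; soluble protein was the supernatant after 21,000xg for 90 min. Soluble protein was quantified by TMTpro 16plex LC-MS/MS with channel sums equalised, and reported as log2 fold change in thermal stability against DMSO controls, with values from duplicates.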

For experiment [2], the target named is YBX1 (UniProt P67809). In outline: as §1
Sequence of YBX1 (P67809 whole entry, looked up): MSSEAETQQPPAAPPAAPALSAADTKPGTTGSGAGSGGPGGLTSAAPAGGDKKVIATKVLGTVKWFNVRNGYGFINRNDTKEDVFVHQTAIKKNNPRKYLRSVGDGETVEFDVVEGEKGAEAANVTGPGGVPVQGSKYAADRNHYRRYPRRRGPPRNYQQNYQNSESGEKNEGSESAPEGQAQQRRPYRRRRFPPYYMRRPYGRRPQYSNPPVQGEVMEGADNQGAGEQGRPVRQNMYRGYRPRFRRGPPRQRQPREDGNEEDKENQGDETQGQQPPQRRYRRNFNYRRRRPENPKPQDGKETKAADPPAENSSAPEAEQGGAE
In experiment [3] the target is YES1 (UniProt P07947). In outline:
as §1

Experiment [4] has as its target YIPF4 (UniProt Q9BSR8). In outline:
as §1

Experiment [5] deals with YIPF5 isoform 3 (UniProt Q969M3). The gist of the method: as §1
Sequence of YIPF5 isoform 3 (Q969M3 whole entry, looked up, canonical isoform): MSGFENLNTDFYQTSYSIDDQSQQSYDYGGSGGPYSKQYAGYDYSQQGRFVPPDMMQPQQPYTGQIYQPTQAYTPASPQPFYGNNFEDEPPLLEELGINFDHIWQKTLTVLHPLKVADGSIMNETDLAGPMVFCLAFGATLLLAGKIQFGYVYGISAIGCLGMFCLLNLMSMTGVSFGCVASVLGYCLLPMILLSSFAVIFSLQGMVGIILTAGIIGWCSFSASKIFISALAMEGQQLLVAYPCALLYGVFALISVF
In experiment [6] the target is YIPF6 (UniProt Q96EC8). In outline:
as §1

In experiment [7] the target is YLPM1 (UniProt P49750). In outline:
as §1

Experiment [8] addresses YOD1 (UniProt Q5VVQ6). The gist of the method: as §1
The target of experiment [9] is YPEL5 (UniProt P62699). The gist of the method:
as §1

Sequence of YOD1 (Q5VVQ6 whole entry, looked up): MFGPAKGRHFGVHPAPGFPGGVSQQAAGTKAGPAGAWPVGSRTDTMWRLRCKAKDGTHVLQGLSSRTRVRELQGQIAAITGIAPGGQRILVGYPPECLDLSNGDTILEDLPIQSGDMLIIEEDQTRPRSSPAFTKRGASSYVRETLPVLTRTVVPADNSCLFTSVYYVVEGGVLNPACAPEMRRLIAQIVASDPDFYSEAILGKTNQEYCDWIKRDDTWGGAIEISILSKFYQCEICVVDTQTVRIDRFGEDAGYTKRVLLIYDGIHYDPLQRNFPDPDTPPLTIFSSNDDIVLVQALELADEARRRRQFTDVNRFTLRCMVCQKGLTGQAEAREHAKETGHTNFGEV
Sequence of YAE1 (Q9NRH1 whole entry, looked up): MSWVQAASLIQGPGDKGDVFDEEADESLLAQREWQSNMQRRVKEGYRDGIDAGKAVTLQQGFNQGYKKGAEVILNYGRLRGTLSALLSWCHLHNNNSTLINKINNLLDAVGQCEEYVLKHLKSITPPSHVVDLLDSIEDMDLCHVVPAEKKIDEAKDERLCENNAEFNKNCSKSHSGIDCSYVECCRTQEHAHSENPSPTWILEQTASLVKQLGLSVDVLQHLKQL
Sequence of YIPF4 (Q9BSR8 whole entry, looked up): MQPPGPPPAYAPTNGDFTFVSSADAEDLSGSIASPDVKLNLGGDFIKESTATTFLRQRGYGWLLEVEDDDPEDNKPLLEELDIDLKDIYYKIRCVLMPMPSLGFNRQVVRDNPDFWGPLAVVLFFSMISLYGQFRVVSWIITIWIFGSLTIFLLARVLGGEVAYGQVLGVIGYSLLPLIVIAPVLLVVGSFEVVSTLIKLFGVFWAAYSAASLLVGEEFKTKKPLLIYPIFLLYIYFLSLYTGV
Sequence of YIPF6 (Q96EC8 whole entry, looked up): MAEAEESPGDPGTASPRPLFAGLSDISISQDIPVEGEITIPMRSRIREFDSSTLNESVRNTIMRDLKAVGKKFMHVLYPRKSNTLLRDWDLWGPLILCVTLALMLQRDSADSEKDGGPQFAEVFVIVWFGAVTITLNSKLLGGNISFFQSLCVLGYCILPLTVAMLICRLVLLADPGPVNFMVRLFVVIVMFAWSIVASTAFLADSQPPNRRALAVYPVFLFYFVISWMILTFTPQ
Sequence of YLPM1 (P49750 whole entry, looked up): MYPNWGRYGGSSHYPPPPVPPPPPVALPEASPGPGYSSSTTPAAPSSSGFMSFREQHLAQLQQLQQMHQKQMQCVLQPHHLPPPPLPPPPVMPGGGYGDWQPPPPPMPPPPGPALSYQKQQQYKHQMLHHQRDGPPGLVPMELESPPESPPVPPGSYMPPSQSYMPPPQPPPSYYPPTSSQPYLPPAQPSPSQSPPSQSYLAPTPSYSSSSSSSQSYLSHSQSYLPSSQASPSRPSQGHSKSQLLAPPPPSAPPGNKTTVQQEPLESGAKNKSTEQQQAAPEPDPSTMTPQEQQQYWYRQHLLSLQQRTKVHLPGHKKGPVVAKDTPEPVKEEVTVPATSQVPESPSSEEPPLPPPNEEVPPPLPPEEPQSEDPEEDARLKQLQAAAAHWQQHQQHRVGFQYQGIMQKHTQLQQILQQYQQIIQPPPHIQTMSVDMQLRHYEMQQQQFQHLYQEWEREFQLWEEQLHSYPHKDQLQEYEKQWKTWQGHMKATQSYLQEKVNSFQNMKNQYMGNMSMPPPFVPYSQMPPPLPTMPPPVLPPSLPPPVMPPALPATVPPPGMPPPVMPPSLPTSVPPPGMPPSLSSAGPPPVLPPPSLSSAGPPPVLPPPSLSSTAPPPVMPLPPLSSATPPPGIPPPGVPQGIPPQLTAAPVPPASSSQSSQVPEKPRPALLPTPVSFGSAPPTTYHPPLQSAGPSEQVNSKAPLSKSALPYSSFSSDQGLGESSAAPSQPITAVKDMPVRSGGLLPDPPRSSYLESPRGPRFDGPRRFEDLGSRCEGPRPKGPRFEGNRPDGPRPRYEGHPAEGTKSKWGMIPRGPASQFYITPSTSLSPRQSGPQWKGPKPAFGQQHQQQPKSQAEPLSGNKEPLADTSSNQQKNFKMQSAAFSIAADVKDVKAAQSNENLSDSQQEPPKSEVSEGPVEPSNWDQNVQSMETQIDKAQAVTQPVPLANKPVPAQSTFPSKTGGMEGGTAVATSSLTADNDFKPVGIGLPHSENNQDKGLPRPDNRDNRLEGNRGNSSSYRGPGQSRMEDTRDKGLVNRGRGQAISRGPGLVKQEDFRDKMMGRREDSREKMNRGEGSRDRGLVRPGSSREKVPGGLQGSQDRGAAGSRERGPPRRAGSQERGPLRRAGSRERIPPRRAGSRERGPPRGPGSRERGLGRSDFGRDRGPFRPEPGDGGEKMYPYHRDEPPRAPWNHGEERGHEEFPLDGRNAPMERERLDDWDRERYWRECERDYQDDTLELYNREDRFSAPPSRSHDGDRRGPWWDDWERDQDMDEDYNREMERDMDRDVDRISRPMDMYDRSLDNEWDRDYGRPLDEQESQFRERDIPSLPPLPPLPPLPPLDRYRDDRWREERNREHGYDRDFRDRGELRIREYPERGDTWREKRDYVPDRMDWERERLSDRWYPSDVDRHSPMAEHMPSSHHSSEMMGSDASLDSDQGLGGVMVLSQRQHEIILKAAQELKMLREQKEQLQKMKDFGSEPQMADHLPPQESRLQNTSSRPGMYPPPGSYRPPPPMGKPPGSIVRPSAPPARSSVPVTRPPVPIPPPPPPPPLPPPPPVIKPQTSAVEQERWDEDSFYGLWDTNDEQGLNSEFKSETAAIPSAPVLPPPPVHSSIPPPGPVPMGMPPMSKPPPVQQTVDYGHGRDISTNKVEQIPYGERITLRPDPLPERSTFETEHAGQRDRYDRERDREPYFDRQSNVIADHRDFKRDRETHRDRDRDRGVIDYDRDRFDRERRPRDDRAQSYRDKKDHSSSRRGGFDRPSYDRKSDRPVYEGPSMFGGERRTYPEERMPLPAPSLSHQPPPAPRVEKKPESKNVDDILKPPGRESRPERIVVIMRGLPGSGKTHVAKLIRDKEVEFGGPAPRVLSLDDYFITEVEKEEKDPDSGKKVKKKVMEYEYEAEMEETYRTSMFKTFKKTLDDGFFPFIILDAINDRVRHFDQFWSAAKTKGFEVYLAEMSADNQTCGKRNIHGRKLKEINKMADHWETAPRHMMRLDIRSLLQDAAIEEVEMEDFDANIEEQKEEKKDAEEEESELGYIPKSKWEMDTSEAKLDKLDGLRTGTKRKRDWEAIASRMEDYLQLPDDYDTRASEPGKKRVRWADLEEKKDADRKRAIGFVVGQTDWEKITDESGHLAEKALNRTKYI
Sequence of YES1 (P07947 whole entry, looked up): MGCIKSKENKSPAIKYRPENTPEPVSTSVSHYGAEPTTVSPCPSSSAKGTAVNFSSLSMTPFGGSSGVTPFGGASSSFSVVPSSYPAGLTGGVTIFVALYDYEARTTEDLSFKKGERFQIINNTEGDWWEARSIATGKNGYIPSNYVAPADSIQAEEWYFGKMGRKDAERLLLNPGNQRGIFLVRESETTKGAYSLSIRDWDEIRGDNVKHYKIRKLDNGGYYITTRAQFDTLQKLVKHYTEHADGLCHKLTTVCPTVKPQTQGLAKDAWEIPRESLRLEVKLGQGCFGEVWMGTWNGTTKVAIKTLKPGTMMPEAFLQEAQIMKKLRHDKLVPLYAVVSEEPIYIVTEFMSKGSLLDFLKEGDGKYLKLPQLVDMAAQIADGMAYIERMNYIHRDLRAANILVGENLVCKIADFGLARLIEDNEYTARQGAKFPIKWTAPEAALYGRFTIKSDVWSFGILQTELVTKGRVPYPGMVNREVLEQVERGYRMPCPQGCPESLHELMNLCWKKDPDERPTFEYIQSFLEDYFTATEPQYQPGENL
Sequence of YPEL5 (P62699 whole entry, looked up): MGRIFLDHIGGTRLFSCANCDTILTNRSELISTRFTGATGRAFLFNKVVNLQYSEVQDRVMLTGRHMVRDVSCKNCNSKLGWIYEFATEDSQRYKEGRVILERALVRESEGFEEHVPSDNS

On to `CN(C)CC(=O)Nc1ccc2[nH]c(=O)c3ccccc3c2c1`, for which the log2 fold change is -0.108 in experiment [1]; -0.134 in experiment [2]; -0.075 in [3]; 0.09 in experiment [4]; 0.014 in experiment [5]; -0.012 in [6]. The results for the log2 fold change in experiment [7], in [8] and in experiment [9] were -0.037, 0.043 and 0.008, respectively.

Consider `CC(C)(O)CC(=O)NCCn1ccc2ncnc(Nc3ccc(Oc4cccc(C(F)(F)F)c4)c(Cl)c3)c21`, for which the log2 fold change was 0.072 in [1]; 0.162 in experiment [2]; -0.054 in [3]; -0.012 in [4]; -0.094 in experiment [5]; 0.019 in [6]. For the same compound, the log2 fold change in [7] was -0.002; in experiment [8], -0.113; in experiment [9] it was 0.041.

In the case of `C=CC(=O)N1CCC[C@@H](n2nc(-c3ccc(Oc4ccccc4)cc3)c3c(N)ncnc32)C1` [ibrutinib], the log2 fold change in experiment [1] was -0.008; in [2] it was 0.103; in experiment [3], 0.188; in experiment [4], 0.009; in [5], -0.005; in experiment [6], -0.001. For the same compound, the log2 fold change in [7] is -0.117; in [8], -0.016; in experiment [9], 0.054.

For the compound `C#Cc1cccc(Nc2ncnc3cc(OCCOC)c(OCCOC)cc23)c1` [erlotinib], the log2 fold change in experiment [1] was 0.055; in experiment [2], -0.173; in experiment [3] it was -0.145; in experiment [4], 0.004; in [5], 0.011; in experiment [6], -0.017. The values for the log2 fold change in [7], in experiment [8] and in experiment [9] were 0.084, 0.064 and 0.049, respectively.

For the compound `CO[C@H]1C[C@@H]2CC[C@@H](C)[C@@](O)(O2)C(=O)C(=O)N2CCCC[C@H]2C(=O)O[C@H]([C@H](C)C[C@@H]2CC[C@H](n3cnnn3)[C@H](OC)C2)CC(=O)[C@H](C)/C=C(\C)[C@@H](O)[C@@H](OC)C(=O)[C@H](C)C[C@H](C)/C=C/C=C/C=C/1C` [zotarolimus], the log2 fold change is 0 in experiment [1]; -0.048 in experiment [2]; 0.053 in [3]; 0.015 in experiment [4]; 0.006 in experiment [5]; -0.026 in experiment [6]. Besides, the log2 fold change in experiment [7] was -0.001; in experiment [8] it was 0.05; in [9] it was 0.05.

For `CCn1c(C(=O)N(C2CC2)C2CC2)cc2c3c(ncn3C)c(Nc3cc(C)n(C)n3)nc21`, the log2 fold change was -0.018 in [1]; -0.016 in experiment [2]; -0.243 in experiment [3]; 0 in [4]; -0.01 in experiment [5]; 0.022 in [6]. In addition, the log2 fold change is -0.077 in experiment [7], -0.014 in experiment [8] and 0.027 in experiment [9].

As for `CNc1nc(-c2ccc3c(N)n[nH]c3c2)cc(N2C[C@@H](C(=O)NC3CCCCC3)CC[C@H]2C)n1`, the log2 fold change was -0.092 in [1]; 0.044 in [2]; -0.037 in experiment [3]; -0.082 in [4]; -0.115 in experiment [5]; -0.039 in [6]. Also, the log2 fold change in experiment [7] was 0.006; in [8] it was 0.011; in experiment [9] it was -0.06.

Turning to `COC(=O)[C@H](CCSC)NC(=O)c1ccc(NC[C@@H](N)CS)cc1-c1ccccc1`, the log2 fold change in [1] was 0.059; in experiment [2], 0.113; in [3] it was -0.006; in experiment [4], 0.088; in experiment [5] it was 0.046; in experiment [6], 0.041. The log2 fold change in [7] is -0.014; in experiment [8], -0.016; in experiment [9] it was -0.23.

Turning to `O=C1NC(=O)/C(=C\c2ccc3nccnc3c2)S1`, the log2 fold change in [1] was -0.037; in [2], -0.009; in experiment [3], -0.09; in experiment [4], 0.04; in experiment [5], 0.009; in experiment [6], 0.025. In addition, the log2 fold change was 0.046 in [7], 0.129 in experiment [8] and -0.002 in experiment [9].

Regarding `Cc1nc(Nc2ncc(C(=O)Nc3c(C)cccc3Cl)s2)cc(N2CCN(CCO)CC2)n1` [dasatinib], the log2 fold change in [1] was 0.152; in experiment [2], 0.167; in experiment [3], -0.737 (active); in experiment [4], 0.021; in experiment [5], 0.055; in [6], 0.256. The log2 fold change in experiment [7] was -0.062; in [8], -0.115; in experiment [9], -0.004.

Take `O=C1NC(=O)C(c2cnc3ccccn23)=C1c1cn2c3c(cc(F)cc13)CN(C(=O)N1CCCCC1)CC2`: the log2 fold change is -0.02 in [1]; 0.126 in experiment [2]; 0.011 in [3]; -0.087 in [4]; 0.032 in experiment [5]; 0.01 in experiment [6]. Further, the values for the log2 fold change in experiment [7], in experiment [8] and in experiment [9] were 0.026, -0.079 and -0.064, respectively.

For `CCCc1cc(C)[nH]c(=O)c1CNC(=O)c1cc(-c2ccnc(N3CCN(C)CC3)c2)cc2c1cnn2C(C)C`, the log2 fold change was -0.083 in [1]; 0.055 in [2]; 0.075 in experiment [3]; -0.036 in [4]; -0.005 in experiment [5]; -0.067 in [6]. Moreover, the log2 fold change in experiment [7] was 0.083; in experiment [8] it was -0.017; in experiment [9], 0.014.

As to `Cc1cc(SCc2sc(-c3ccc(C(F)(F)F)cc3)nc2C)ccc1OCC(=O)O`, the log2 fold change in experiment [1] was 0.021; in experiment [2], -0.024; in experiment [3], 0.06; in [4], -0.04; in experiment [5], 0.015; in experiment [6], -0.175. Further, the log2 fold change in [7] is 0; in [8], 0.061; in [9], 0.098.
